Measured values taken from PubChem BioAssay AID1224856 (National Center for Advancing Translational Sciences (NCATS), 2016).
Records with an inconclusive call do not appear. Activity calls are given as the source filed them. Calls come from the whole dose curve; as a rule, active = well fitted curve in the direction sought with a large enough effect; inconclusive = small, poorly fitted or top-dose-only effect, or another doubt; inactive = no such curve, though single readings can be large or run the other way.

test: Cell viability assay for measurement of the protective activity of small molecules against cell death caused by Zika virus infection in human astrocytes; settings: human astrocytes ZIKV-induced death, ATP luminescence, 72 h; series mostly up to 46.1 µM; protection from virus-induced death: at the top concentration
In short: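 Human astrocytes (350 cells/well) were treated with compound 1 h before Zika virus infection (2 FFU/cell) and incubated 72 h at 37 °C. Viability was read as ATP-content luminescence, and results are given as percent inhibition of virus-induced viability loss.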

| SMILES | protection from virus-induced death | Potency |
| --- | --- | --- |
| O=C1C=CC[C@@H]2[C@H]3CCCN4CCC[C@@H](CN12)[C@@H]34 | 0.303% (inactive) | – |
| CC(C)[C@H]1C(=O)N[C@H](CO)Cc2c[nH]c3cccc(c23)N1C | – | 1.09 µM (active) |
| O=C(Oc1ccccc1)c1cccc(C(=O)Oc2ccccc2)c1 | 3.3% [at 96.3 µM] (inactive) | – |
| O=c1c(-c2ccc(O)cc2)coc2cc(O)ccc12 | -6.51% (inactive) | – |
| CC[n+]1c(-c2ccccc2)c2cc(N)ccc2c2ccc(N)cc21 | – | 1.95 µM (active) |
| COc1cccc(-c2ccc(NC(=O)C3=C(C(=O)O)CCC3)c(F)c2)c1 | 4.42% (inactive) | – |
| Cc1c(C(=O)O)c(O)cc2c1C(=O)c1c(O)c([C@@H]3O[C@H](CO)[C@@H](O)[C@H](O)[C@H]3O)c(O)c(O)c1C2=O | -2.94% (inactive) | – |
| O=C(c1ccccc1)c1ccc2n1CCC2C(=O)O (stereo unspecified) | 1.12% (inactive) | – |
| COc1ccc2nc(NC(=O)Nc3ccccc3)sc2c1 | -9.01% (inactive) | – |
| Nc1ccc(O)c(C(=O)O)c1 | -4.35% (inactive) | – |
| CN1CC(=O)N/C1=N/C(=O)Nc1cccc(Cl)c1 | -5.38% (inactive) | – |
| O=C1c2ccccc2C(=O)c2c1ccc(O)c2O | -3.51% (inactive) | – |
| C/C(=N\O)c1ccc(OCC(=O)N2CCCCC2)cc1 | -5.29% (inactive) | – |
| CC(O)=C(C#N)C(=O)Nc1ccc(C(F)(F)F)cc1 | -8.15% (inactive) | – |
| O=C1C(Cl)=C(NCCN2CCOCC2)C(=O)c2ncccc21 | -8.42% (inactive) | – |
| O=C1C[C@@H](c2ccc(O)cc2)Oc2cc(O)cc(O)c21 | 4.81% (inactive) | – |
| Cc1cccc(C#Cc2ccccc2)n1 | -0.738% (inactive) | – |
| C[C@@H](O[C@H]1OCCN(Cc2n[nH]c(=O)[nH]2)[C@@H]1c1ccc(F)cc1)c1cc(C(F)(F)F)cc(C(F)(F)F)c1 | -9.91% (inactive) | – |
| CNC1[C@H](O)C(O[C@@H]2C(O)C(O[C@H]3O[C@H]([C@@H](C)NC)CC[C@H]3N)[C@@H](N)C[C@H]2N)OC[C@]1(C)O (stereo partly specified) | -0.423% (inactive) | – |
| O=c1[nH]nc(Sc2ncc([N+](=O)[O-])s2)n1-c1ccc2c(c1)OCCO2 | -10.2% (inactive) | – |
| Cc1csc(NC(=O)c2sc3nc4c(c(C(F)(F)F)c3c2N)CCC4)n1 | -6.74% (inactive) | – |
| CN1CCN(c2cc3c(nn2)Oc2ccccc2N3C)CC1 | 1.46% [at 23.8 µM] (inactive) | – |
| [O-][n+]1ccccc1SSc1cccc[n+]1[O-] | -9.35% [at 88.3 µM] (inactive) | – |
| O=C(O)c1ccccc1NCCc1ccccc1 | -1.69% (inactive) | – |
| CN(C)CCCSc1ccccc1NC(=O)/C=C/c1ccccc1 | -2.15% (inactive) | – |
| Nc1ccc2c(c1)CN1C(=O)c3ccccc3C1=N2 | -6.32% [at 23.8 µM] (inactive) | – |
